Assay [1] can be described thus: qHTS assay to identify aromatase inhibitors - cell viability counter screen (AID 743084).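 Note: cells stimulated with testosterone during compound exposure; nearly all actives have a fitted effect of over 55% in size.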
Assay [2] addresses Aryl hydrocarbon receptor (Homo sapiens) (UniProt P35869). In words: qHTS assay to identify small molecule that activate the aryl hydrocarbon receptor (AhR) signaling pathway (AID 743085).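 For activation: HG2L7.5c1 human HepG2 liver cells with stably integrated DRE-driven firefly reporter; series mostly up to about 70 µM.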 Note: nearly all actives have a fitted effect of over 15% in size. Note: potency is the fitted concentration of half-maximal effect. The method, boiled down:
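Luminescence (ONE-Glo) from a dioxin-responsive-element luciferase reporter in HG2L7.5c1 HepG2 cells after 24 hr compound exposure at 37C; viability measured by CellTiter-Fluor fluorescence beforehand.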
Background: In qHTS, concentration-response curves come from the screen itself.

Assay [3] is described as follows: qHTS assay to identify small molecule that activate the aryl hydrocarbon receptor (AhR) signaling pathway - cell viability counter screen (AID 743086). Note: series mostly up to about 70 µM; nearly all actives have a fitted effect of over 45% in size. In short, it runs like this: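 Cytotoxicity counter screen: CellTiter-Fluor signal (30 min, 37 C) in 4000 HepG2 cells/well carrying the DRE-luciferase reporter, following 24 h compound exposure at 37 C.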
Assay [4] addresses Peroxisome proliferator-activated receptor gamma (Homo sapiens) (UniProt P37231). In words: qHTS assay to identify small molecule agonists of the peroxisome proliferator-activated receptor gamma (PPARg) signaling pathway (AID 743094; active = well fitted activation curve with a large enough effect in the signal ratio in the repeat runs, not every such curve was filed as active; the % refers to the signal ratio). The method, boiled down:
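GeneBLAzer PPARg UAS-bla HEK293H cells were plated, rested 5 h, then exposed to compounds for 17 h at 37C. Beta-lactamase activity was read by LiveBLAzer B/G FRET substrate fluorescence after 1 h at room temperature.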

Assay [5] has the same target. In words: qHTS assay to identify small molecule antagonists of the peroxisome proliferator-activated receptor gamma (PPARg) signaling pathway (AID 743191; calls by dose curve; note: series mostly up to about 63 µM; nearly all actives have a fitted effect of over 30% in size). The method, boiled down:
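Beta-lactamase reporter under UAS control in HEK293H PPARg-bla cells; compound treatment 17 h at 37C. Read-out: fluorescence intensity after 1 h room-temperature incubation with LiveBLAzer B/G FRET substrate.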

Assay [6] in a line: qHTS assay to identify small molecule antagonists of the peroxisome proliferator-activated receptor gamma (PPARg) signaling pathway - cell viability counter screen (AID 743194). Note: nearly all actives have a fitted effect of over 55% in size. Conditions: Potency: co-treated with 50 nM rosiglitazone. In short, it runs like this: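 Viability was measured as CellTiter-Glo luminescence in GeneBLAzer PPARg UAS-bla HEK293H cells. These cells had been exposed 17 h at 37 C to compounds together with rosiglitazone at 50 nM final, with the beta-lactamase readout taken in the same wells.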

The nature of assay [7]: qHTS assay for small molecule agonists of the antioxidant response element (ARE) signaling pathway - cell viability counter screen (AID 743203; calls by dose curve; note: nearly all actives have a fitted effect of over 55% in size). The method, boiled down: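 ARE-bla HepG2 cells were plated, rested 5 h at 37C/5% CO2, then exposed to compounds in DMSO for 16 h. Viability was read as CellTiter-Glo luminescence after 30 min at room temperature, in the same wells as the ARE screen.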

Assay [8] has as its target Peroxisome proliferator-activated receptor delta (Homo sapiens) (UniProt Q03181). The experiment in a line: qHTS assay to identify small molecule agonists of the peroxisome proliferator-activated receptor delta (PPARd) signaling pathway (AID 743212; calls by dose curve). The method, boiled down: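 HEK293H UAS-bla reporter cells, human PPARd system; compounds delivered in DMSO after 5 h plating, then at 37 C. Beta-lactamase FRET read, 2 h RT substrate step.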

Assay [9] can be described thus: qHTS assay to identify small molecule antagonists of the peroxisome proliferator-activated receptor delta (PPARd) signaling pathway - cell viability counter screen (AID 743213). Note: nearly all actives have a fitted effect of over 50% in size. The method, boiled down:
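HEK293H PPARd UAS-bla cells, 5 h pre-incubation, compound + L165041 300 nM final, 17 h 37 C; B/G FRET substrate 2 h RT; then CellTiter-Glo 30 min RT, luminescence.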

For assay [10], the target named is Peroxisome proliferator-activated receptor delta (Homo sapiens) (UniProt Q03181). The experiment in a line: qHTS assay to identify small molecule antagonists of the peroxisome proliferator-activated receptor delta (PPARd) signaling pathway (AID 743215; active = well fitted inhibition curve with a large enough effect in the signal ratio in the repeat runs, not every such curve was filed as active; the % refers to the signal ratio;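 note: cells stimulated with agonist L165041 at 300 nM final during compound exposure; series mostly up to about 62 µM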). The method, boiled down:
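PPARd-bla HEK293H cells (UAS-bla reporter) preincubated 5 h, then given compound plus 300 nM final L165041 agonist for 17 h at 37 C. Beta-lactamase activity read by LiveBLAzer B/G FRET substrate fluorescence after 2 h at room temperature.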

A short description of assay [11]: qHTS assay to identify small molecule agonists of the farnesoid-X-receptor (FXR) signaling pathway - cell viability counter screen (AID 743218). Note: nearly all actives have a fitted effect of over 45% in size. In short, it runs like this: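 FXR-UAS-bla HEK 293T cells exposed to compounds for 16 h at 37C. Cytotoxicity read in the same wells by CellTiter-Glo luminescence after 30 min at room temperature, following the beta-lactamase FRET read.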

In assay [12] the target is Vitamin D3 receptor (Homo sapiens) (UniProt P11473). In words: qHTS assay to identify small molecule agonists of the vitamin D receptor (VDR) signaling pathway (AID 743222; calls by dose curve). In short, it runs like this:
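VDR-bla cells plated 4 h at 37 C, then exposed to compounds for 16 h at 37 C. Beta-lactamase reporter activity measured by fluorescence after 2 h room-temperature loading with LiveBLAzer B/G FRET substrate.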

Assay [13] shares this target. In words: qHTS assay to identify small molecule antagonists of the vitamin D receptor (VDR) signaling pathway (AID 743223; active = well fitted inhibition curve with a large enough effect in the signal ratio in the repeat runs, not every such curve was filed as active; the % refers to the signal ratio). In short, it runs like this: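 Antagonist mode: compound added to VDR-bla cells alongside agonist 1alpha,25-dihydroxyvitamin D3 (3 nM final), incubation 16 h at 37C. Read-out is LiveBLAzer FRET fluorescence, 2 h at room temperature.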
Assay [14] in a line: qHTS assay for small molecule activators of the heat shock response signaling pathway - cell viability counter screen (AID 743209). Note: nearly all actives have a fitted effect of over 50% in size. The method, boiled down:
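HSE-bla HeLa cells plated overnight, then exposed to Tox21 compounds (23 nL in DMSO) for 5 h at 37 C. After the bla reporter read, CellTiter-Glo was added in the same wells and luminescence read after 30 min at room temperature.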

Assay [15] in a line: qHTS assay for small molecule activators of the heat shock response signaling pathway (AID 743210; active = well fitted activation curve with a large enough effect in the signal ratio in the repeat runs, with a control signal flat, not every such curve was filed as active; the % refers to the signal ratio;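 note: HeLa cells with beta-lactamase reporter driven by heat shock elements; series mostly up to about 63 µM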). In short, it runs like this: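 In HSE-bla HeLa cells, 5 h compound incubation (37 C) precedes addition of LiveBLAzer B/G substrate; after 2.5 h at room temperature, fluorescence intensity indicates reporter induction.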
Assay [16] is described as follows: qHTS assay to identify small molecule agonists of the peroxisome proliferator-activated receptor delta (PPARd) signaling pathway - cell viability counter screen (AID 743211). Note: nearly all actives have a fitted effect of over 55% in size. In short, it runs like this:
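Viability was measured as CellTiter-Glo luminescence (30 min, room temperature) in the same wells as the beta-lactamase readout. GeneBLAzer PPARd UAS-bla HEK293H cells received compound after 5 h plating and were incubated 17 h at 37 C.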

The nature of assay [17]: qHTS assay to identify small molecule antagonists of the farnesoid-X-receptor (FXR) signaling pathway - cell viability counter screen (AID 743221; active = well fitted cell-killing curve with a large enough effect in the repeat runs, not every such curve was filed as active; note: nearly all actives have a fitted effect of over 50% in size). In short, it runs like this:
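Cytotoxicity counter screen run in the FXR-bla reporter wells: HEK 293T cells exposed to compound with 50 uM (final) chenodeoxycholic acid for 16 h, 37 C, then viability measured by CellTiter-Glo luminescence after 30 min, room temperature.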

Assay [18] can be described thus: qHTS assay for small molecule agonists of the antioxidant response element (ARE) signaling pathway (AID 743202; active = well fitted activation curve with a large enough effect in the signal ratio in the repeat runs, not every such curve was filed as active; the % refers to the signal ratio). In short, it runs like this:
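An ARE-responsive beta-lactamase gene stably integrated in HepG2 cells serves as reporter. After 5 h plating and 16 h compound incubation at 37 C, fluorescence of the B/G FRET substrate was measured.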

Assay [19] deals with Bile acid receptor (Homo sapiens) (UniProt Q96RI1). In words: qHTS assay to identify small molecule antagonists of the farnesoid-X-receptor (FXR) signaling pathway (AID 743217; active = well fitted inhibition curve with a large enough effect in the signal ratio in the repeat runs, not every such curve was filed as active; the % refers to the signal ratio). In short, it runs like this: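 FXR-UAS-bla HEK 293T cells (beta-lactamase reporter) given compound plus chenodeoxycholic acid (50 uM final), 16 h at 37C. LiveBLAzer B/G FRET substrate added for 2 h at room temperature; fluorescence read.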
Bile acid receptor (Homo sapiens), sequence (Q96RI1 whole entry, looked up): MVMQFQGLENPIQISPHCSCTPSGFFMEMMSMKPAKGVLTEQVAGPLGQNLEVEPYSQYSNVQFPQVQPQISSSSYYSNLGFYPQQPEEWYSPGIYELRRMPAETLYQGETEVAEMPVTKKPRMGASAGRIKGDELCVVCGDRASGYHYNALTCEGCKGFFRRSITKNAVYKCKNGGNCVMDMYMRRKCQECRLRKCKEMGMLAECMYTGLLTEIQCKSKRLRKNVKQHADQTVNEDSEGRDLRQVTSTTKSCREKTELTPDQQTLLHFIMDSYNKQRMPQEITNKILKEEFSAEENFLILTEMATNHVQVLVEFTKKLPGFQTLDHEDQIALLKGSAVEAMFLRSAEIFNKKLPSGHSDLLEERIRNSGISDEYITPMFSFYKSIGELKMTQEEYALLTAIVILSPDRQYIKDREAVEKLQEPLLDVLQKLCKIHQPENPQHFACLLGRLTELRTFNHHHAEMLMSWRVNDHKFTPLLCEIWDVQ

Assay [20] has the same target. In words: qHTS assay to identify small molecule agonists of the farnesoid-X-receptor (FXR) signaling pathway (AID 743220; active = well fitted activation curve with a large enough effect in the signal ratio in the repeat runs, not every such curve was filed as active; the % refers to the signal ratio). In short, it runs like this: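 Beta-lactamase reporter under UAS control in GeneBLAzer FXR HEK 293T cells (5000/well) measured with LiveBLAzer FRET substrate after 2 h at room temperature. Compound exposure lasted 16 h at 37C.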

Where “and” joins values, the source holds several entries; their conditions need not be identical. Equal entries are not always repeated. Results filed as inconclusive are left out. Calls of active or inactive are those of the source. Unless noted, calls come from the whole dose curve; as a rule, active = well fitted curve in the direction sought with a large enough effect in the repeat runs; inconclusive = weak or mixed curves; inactive = no such curve, though single readings can be large; an effect the other way counts as inactive or inconclusive.

Peroxisome proliferator-activated receptor delta (Homo sapiens), sequence (Q03181 whole entry, looked up): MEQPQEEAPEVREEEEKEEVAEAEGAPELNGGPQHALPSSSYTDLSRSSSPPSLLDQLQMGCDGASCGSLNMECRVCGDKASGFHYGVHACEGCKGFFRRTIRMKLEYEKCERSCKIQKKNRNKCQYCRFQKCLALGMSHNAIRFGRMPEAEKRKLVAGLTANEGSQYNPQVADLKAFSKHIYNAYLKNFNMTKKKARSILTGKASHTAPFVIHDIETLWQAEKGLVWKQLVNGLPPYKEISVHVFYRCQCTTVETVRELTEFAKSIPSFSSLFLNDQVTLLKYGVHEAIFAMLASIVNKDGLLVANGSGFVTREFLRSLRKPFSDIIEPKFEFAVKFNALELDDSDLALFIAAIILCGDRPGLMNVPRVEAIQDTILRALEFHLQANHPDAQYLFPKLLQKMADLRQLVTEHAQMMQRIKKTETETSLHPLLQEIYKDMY
Peroxisome proliferator-activated receptor gamma (Homo sapiens), sequence (P37231 whole entry, looked up): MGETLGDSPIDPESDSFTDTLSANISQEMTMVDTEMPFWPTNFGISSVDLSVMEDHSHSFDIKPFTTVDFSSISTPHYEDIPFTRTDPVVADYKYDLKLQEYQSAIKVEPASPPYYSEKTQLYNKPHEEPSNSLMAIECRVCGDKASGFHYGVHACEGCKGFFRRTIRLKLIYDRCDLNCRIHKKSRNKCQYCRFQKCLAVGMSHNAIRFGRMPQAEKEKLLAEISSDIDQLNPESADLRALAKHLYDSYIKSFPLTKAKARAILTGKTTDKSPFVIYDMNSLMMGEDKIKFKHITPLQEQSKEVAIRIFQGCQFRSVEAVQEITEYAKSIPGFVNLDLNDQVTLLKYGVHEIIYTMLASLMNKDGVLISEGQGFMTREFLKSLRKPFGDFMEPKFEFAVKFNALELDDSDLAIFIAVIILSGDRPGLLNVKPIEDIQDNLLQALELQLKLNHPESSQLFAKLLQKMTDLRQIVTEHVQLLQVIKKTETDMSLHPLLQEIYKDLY
Aryl hydrocarbon receptor (Homo sapiens), sequence (P35869 whole entry, looked up): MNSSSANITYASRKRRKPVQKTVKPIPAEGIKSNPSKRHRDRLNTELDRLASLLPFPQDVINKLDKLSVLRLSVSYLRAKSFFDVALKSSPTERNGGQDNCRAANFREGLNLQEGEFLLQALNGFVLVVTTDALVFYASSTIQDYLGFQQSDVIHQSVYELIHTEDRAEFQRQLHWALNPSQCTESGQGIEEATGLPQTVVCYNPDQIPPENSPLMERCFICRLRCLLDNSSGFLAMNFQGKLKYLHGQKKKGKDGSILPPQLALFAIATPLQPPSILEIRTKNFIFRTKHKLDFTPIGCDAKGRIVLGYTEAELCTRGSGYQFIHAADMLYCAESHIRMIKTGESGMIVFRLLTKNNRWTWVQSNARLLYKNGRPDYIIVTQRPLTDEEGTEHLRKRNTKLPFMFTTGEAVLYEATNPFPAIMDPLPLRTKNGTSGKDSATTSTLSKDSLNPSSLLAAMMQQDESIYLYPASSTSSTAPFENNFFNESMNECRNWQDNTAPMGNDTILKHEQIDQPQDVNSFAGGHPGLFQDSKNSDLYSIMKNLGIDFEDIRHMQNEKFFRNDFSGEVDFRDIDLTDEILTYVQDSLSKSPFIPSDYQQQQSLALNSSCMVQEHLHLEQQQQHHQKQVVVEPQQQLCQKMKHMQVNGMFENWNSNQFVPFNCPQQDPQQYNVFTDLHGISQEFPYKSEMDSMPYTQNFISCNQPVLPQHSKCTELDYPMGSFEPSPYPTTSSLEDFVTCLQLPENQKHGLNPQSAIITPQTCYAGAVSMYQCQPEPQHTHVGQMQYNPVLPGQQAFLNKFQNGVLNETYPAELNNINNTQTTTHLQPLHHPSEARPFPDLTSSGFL
Vitamin D3 receptor (Homo sapiens), sequence (P11473 whole entry, looked up): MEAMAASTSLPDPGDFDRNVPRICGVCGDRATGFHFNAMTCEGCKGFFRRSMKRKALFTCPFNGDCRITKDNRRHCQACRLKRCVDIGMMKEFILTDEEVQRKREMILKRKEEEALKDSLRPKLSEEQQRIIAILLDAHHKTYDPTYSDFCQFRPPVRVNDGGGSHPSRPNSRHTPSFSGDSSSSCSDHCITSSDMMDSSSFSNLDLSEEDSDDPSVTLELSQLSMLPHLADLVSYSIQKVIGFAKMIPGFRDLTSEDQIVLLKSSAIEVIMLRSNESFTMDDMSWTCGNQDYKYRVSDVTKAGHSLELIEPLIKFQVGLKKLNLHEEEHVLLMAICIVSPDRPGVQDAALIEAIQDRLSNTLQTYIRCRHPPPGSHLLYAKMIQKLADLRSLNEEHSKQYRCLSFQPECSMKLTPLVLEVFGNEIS

For the molecule `Cc1cnc(C2=NC(C)(C(C)C)C(=O)N2)c(C(=O)O)c1` (stereo not drawn), the Potency entry in assay [1], in assay [2], in [3], in assay [4], in assay [5] and in assay [6] was “inactive” throughout. Moreover, the Potency result in [7], in [9], in [10], in assay [11] and in assay [13] was “inactive” in each case. In addition, the molecule was classed as inactive in assay [8] and in assay [12].

With `C=CCOC(=O)C(C)(C)OC(=O)c1cc(-n2c(=O)cc(C(F)(F)F)n(C)c2=O)ccc1Cl`, the Potency result in [1], in assay [2], in assay [3], in [4], in [5] and in [6] was “inactive” each time. Moreover, the Potency result in [7], in [14], in [15], in [16], in [9] and in assay [10] was “inactive” in each case. For the same molecule, the Potency entry in [11] is “inactive”.

In the case of `N#CC1(N=NC2(C#N)CCCCC2)CCCCC1`, the Potency entry in [1], in [2], in assay [3], in [4], in [5] and in [6] was “inactive” in each case. The Potency entry in [7], in assay [14], in assay [9], in [11], in assay [17] and in assay [13] was “inactive” throughout.

As to `CCNC(=O)NC(=O)/C(C#N)=N/OC`, the Potency entry in [1], in [2], in [3], in assay [4], in assay [5] and in assay [18] was “inactive” in each case. The Potency result in [14], in assay [15], in assay [16], in [9], in [10] and in assay [19] was “inactive” in each case. For the same molecule, the Potency result in assay [11] and in [17] was “inactive” throughout. Also, the outcome in [8], in [20] and in assay [12] was inactive.

With `Nc1cccc2ccccc12`, the Potency result in assay [1], in assay [3], in assay [4], in [5], in assay [6] and in assay [14] was “inactive” each time. Moreover, the Potency entry in [15], in [16], in assay [9], in assay [10] and in assay [11] was “inactive” each time. Moreover, in assay [2], the Potency is 27.5 µM (active) and 27.3 µM (active). Besides, in assay [8], the result was inactive.

`CCCC(C)(COC(N)=O)COC(=O)NC(C)C` (stereo not drawn): the Potency result in assay [1], in assay [2], in assay [3], in [4], in [5] and in assay [6] was “inactive” each time. The Potency result in assay [7], in assay [14], in assay [16], in [9], in assay [11] and in [17] was “inactive” throughout. In assay [12], the molecule was classed as inactive.

Regarding `CC(C)(C)NCC(O)c1ccccc1Cl` (stereo not drawn), the Potency result in [1], in assay [2], in assay [3], in [4], in assay [5] and in assay [6] was “inactive” each time. Besides, the Potency result in assay [18], in assay [7], in assay [14], in [15], in assay [9] and in assay [11] was “inactive” throughout. Also, the result in [20] was inactive.

As to `C[N+]1(CCF)[C@@H]2CC[C@H]1CC(OC(=O)C(O)(c1ccccc1)c1ccccc1)C2` (stereo partly drawn), the Potency entry in assay [1], in assay [2], in [3], in assay [4], in assay [5] and in [6] was “inactive” in each case. Also, the Potency entry in assay [7], in assay [15], in assay [9], in [10], in [11] and in assay [17] was “inactive” throughout. Besides, in [13], the Potency entry was “inactive”. Besides, the molecule was called inactive in [8], in [20] and in [12].

As for `CCCC[N+](CCCC)(CCCC)CCCC`, the Potency result in assay [1], in assay [2], in assay [3], in assay [4], in assay [5] and in [6] was “inactive” in each case. Also, the Potency result in assay [7], in [14], in assay [15], in assay [16] and in assay [9] was “inactive” throughout. Also, the molecule was called inactive in assay [8] and in assay [12].

(Values after PubChem BioAssay (Tox21).)
